Activity calls are given as the source filed them. Calls follow the shape of the dose curve; as a rule, active = well fitted cell-killing curve with a large enough effect in the repeat runs; inconclusive = weak or mixed curves, or effect the other way; inactive = flat fitted curve, though single readings scatter. Positions of bridges follow the written chain, without caps; N, C: chain ends. Non-standard residues stand in square brackets, D forms with d. Residues, ends and D or L forms follow the SMILES beside them. hArg = N=C(N)NCCCC[C@H](N)C(=O)O; Mpa = O=C(O)CCS
Assay: qHTS assay to identify small molecule HDAC inhibitors - cell viability counter screen (AID 1259365); also: nearly all actives have a fitted effect of over 50% in size
Conditions: HCT-116 viability, CellTiter-Glo ATP luminescence, 2 h; series mostly up to 92.4 µM; activity change, negative = cytotoxicity: at the top concentration
Text: U.S. Tox21 Program National Center for Advancing Translational Sciences [NCATS] NIH Chemical Genomics Center [NCGC] U.S. Environmental Protection Agency [EPA] National Institutes of Environmental Health Sciences [NIEHS] National Toxicology Program [NTP] U.S. Food and Drug Administration [FDA] Tox21 Assay Overview: Histone deacetylases (HDACs) are a group of epigenetic enzymes that regulate gene expression by histone deacetylation. HDACs are capable of introducing epigenetic modifications and such aberrations contribute to the onset and progression of several human diseases, thus making HDACs a popular therapeutic target. For identifying endogenous class I/II HDAC inhibitors a homogenous, luminogenic HDAC I/II cell based assay was used to measure the relative activity of class I and II HDACs from cells. Wild type HCT-116 cells were used to screen Tox21 compound libraries for identifying class I/II HDAC inhibitors.
Tox21 Assay Protocol Summary: HCT-116 cells were dispensed at 1,500 per well in 5uL of culture medium into white solid bottom 1536-well plates (Greiner Bio-One, Monroe, NC) using a Multidrop Combi (Thermo Scientific, Waltham, MA) dispenser. The assay plates were incubated at 37 C and 5% CO2 for an overnight, and then 23nL of compounds dissolved in DMSO and positive control were transferred using a Pintool station (Wako, San Diego, CA). The assay plates were incubated at 37C and 5% CO2 for 2hr. After compound treatment, 4uL of CellTiter-Glo reagent (Promega Corporation, Madison, WI) was added to each well of the assay plates using Flying Reagent Dispenser (FRD, Aurora Discovery, San Diego, CA) and incubated the assay plates at room temperature for 30min. The luminescence signal was quantified using a ViewLux plate reader (Perkin Elmer, Shelton, CT).
% is scaled to controls: 0 for no effect and ±100 for the full control effect.

Q: For `C=C(C)c1cccc(C(C)(C)N=C=O)c1`, which “activity change, negative = cytotoxicity” value is on record?
A: Its value is -1.89% (inactive).

Q: With `OCC1CCC(CO)CC1` (stereo not given) as the compound, how does the “activity change, negative = cytotoxicity” value read?
A: The value was 1.09% (inactive).

Q: With `CN(C)CCN(C)CCO` as the compound, how does the “activity change, negative = cytotoxicity” value read?
A: Its value is -3.75% (inactive).

Q: For `C[C@]12CCC(=O)C=C1CC[C@H]1[C@@H]3CC[C@](O)(C(=O)CO)[C@@]3(C)C[C@H](O)[C@@]12F`, which “activity change, negative = cytotoxicity” value is on record?
A: Its value is 0.126% [at 42.5 µM] (inactive).

Q: Which “activity change, negative = cytotoxicity” value does the source give for `CN(C)CCOC(=O)C(c1ccccc1)C1(O)CCCC1` (stereo not given) here?
A: Its value is -7.86% [at 42.5 µM] (inactive).

Q: For `CC1=C(C(=O)O)N2C(=O)[C@@H](NC(=O)[C@H](N)c3ccccc3)[C@H]2SC1`, which “activity change, negative = cytotoxicity” value is on record?
A: The value was 2.79% [at 42.5 µM] (inactive).

Q: With `Cc1ccc(C(C)NC(=O)[C@@H](NC(=O)OC(C)C)C(C)C)cc1` (stereo not given in full) as the compound, how does the “activity change, negative = cytotoxicity” value read?
A: The value was -0.14% (inactive).

Q: Which “activity change, negative = cytotoxicity” value does the source give for `CC1=C(C(=O)O)N2C(=O)[C@@H](NC(=O)[C@H](N)C3=CCC=CC3)[C@H]2SC1` here?
A: The value was -1.56% [at 42.5 µM] (inactive).

Q: For `CC/C=C\CCOC(=O)c1ccccc1O`, which “activity change, negative = cytotoxicity” value is on record?
A: The value was -8.25% (inactive).

Q: Which “activity change, negative = cytotoxicity” value does the source give for `CC(=O)CCC1=C(C)CCCC1(C)C` here?
A: The value was -2.46% (inactive).

Q: With `COc1cc2c(cc1OC)CN(C(=O)[C@H](C)N[C@@H](CCc1ccccc1)C(=O)O)[C@H](C(=O)O)C2` as the compound, how does the “activity change, negative = cytotoxicity” value read?
A: Its value is 0.0265% [at 42.5 µM] (inactive).

Q: With `COc1nc(N)nc2nc[nH]c12` as the compound, how does the “activity change, negative = cytotoxicity” value read?
A: Its value is 16.1% (inactive).

Q: Which “activity change, negative = cytotoxicity” value does the source give for `C/C=C(\C)C(=O)OCCc1ccccc1` here?
A: The value was -0.102% (inactive).

Q: With `O=Cc1ccccc1Cl` as the compound, how does the “activity change, negative = cytotoxicity” value read?
A: The value was -2.37% (inactive).

Q: For `CC1CCc2c(N3CCC(O)CC3)c(F)cc3c(=O)c(C(=O)O)cn1c23` (stereo not given), which “activity change, negative = cytotoxicity” value is on record?
A: Its value is 4.5% [at 42.5 µM] (inactive).

Q: With `CCCCCCCCCCOC(C)=O` as the compound, how does the “activity change, negative = cytotoxicity” value read?
A: Its value is 0.876% (inactive).

Q: For `CCC(C)C(C)=O` (stereo not given), which “activity change, negative = cytotoxicity” value is on record?
A: The value was -1.57% (inactive).

Q: Which “activity change, negative = cytotoxicity” value does the source give for `CC1=C(O)C(=O)C(C)O1` (stereo not given) here?
A: The value was 1.27% (inactive).

Q: With `C#CCN[C@@H]1CCc2ccccc21` as the compound, how does the “activity change, negative = cytotoxicity” value read?
A: The value was 1.18% [at 42.5 µM] (inactive).

Q: Which “activity change, negative = cytotoxicity” value does the source give for `CCC(C)C(=O)OCCc1ccccc1` (stereo not given) here?
A: The value was -5.11% (inactive).

Q: For `CN(C)CCCO[C@@H]1[C@H]2OC(C)(C)O[C@H]2O[C@@H]1C(O)CO` (stereo not given in full), which “activity change, negative = cytotoxicity” value is on record?
A: Its value is 2.19% [at 42.5 µM] (inactive).

Q: Which “activity change, negative = cytotoxicity” value does the source give for `C=CC/C=C/C` here?
A: The value was 3.91% (inactive).

Q: Which “activity change, negative = cytotoxicity” value does the source give for `CCCCCc1cccc(=O)o1` here?
A: The value was -0.105% (inactive).

Q: For `CCCCOC(=O)[C@H](C)O`, which “activity change, negative = cytotoxicity” value is on record?
A: The value was -1.11% (inactive).

Q: Which “activity change, negative = cytotoxicity” value does the source give for `CC(=O)Nc1ccc(OC(=O)c2ccccc2OC(C)=O)cc1` here?
A: Its value is 3.92% [at 42.5 µM] (inactive).

Q: For `O=C(NCN1CCOCC1)c1cnccn1`, which “activity change, negative = cytotoxicity” value is on record?
A: The value was -0.0545% [at 42.5 µM] (inactive).

Q: Which “activity change, negative = cytotoxicity” value does the source give for `COP(=O)(O)OP(=O)(O)OC` here?
A: Its value is -17.4% (inactive).

Q: For `CC1(C)O[C@H]2CC(=O)OC[C@]23[C@H]2CC[C@@]4(C)[C@H](c5ccoc5)OC(=O)[C@H]5O[C@]54[C@]2(C)C(=O)C[C@@H]13`, which “activity change, negative = cytotoxicity” value is on record?
A: The value was 1.23% [at 42.5 µM] (inactive).

Q: Which “activity change, negative = cytotoxicity” value does the source give for `O=C1NC(c2ccccc2)(c2ccccc2)C(=O)N1COP(=O)(O)O` here?
A: Its value is 2.83% [at 42.5 µM] (inactive).

Q: Which “activity change, negative = cytotoxicity” value does the source give for `C=CCCCCCCCC` here?
A: The value was -2.08% (inactive).

Q: Which “activity change, negative = cytotoxicity” value does the source give for `Cc1ccnc(N)c1` here?
A: Its value is -0.55% (inactive).

Q: With `CC1(C)Oc2ccc(C#N)cc2[C@@H](N2CCCC2=O)[C@@H]1O` as the compound, how does the “activity change, negative = cytotoxicity” value read?
A: Its value is -1.12% [at 42.5 µM] (inactive).

Q: For `CCCCOCCOC(=O)COc1ccc(Cl)cc1Cl`, which “activity change, negative = cytotoxicity” value is on record?
A: Its value is -1.61% (inactive).

Q: Which “activity change, negative = cytotoxicity” value does the source give for `CC(=O)O[C@H]1C[C@@H]2CC[C@@]1(C)C2(C)C` here?
A: The value was -2.26% (inactive).

Q: Which “activity change, negative = cytotoxicity” value does the source give for `C=Cc1ccc(C(C)(C)C)cc1` here?
A: Its value is 0.855% (inactive).

Q: For `NC(=O)[C@@H]1CSSCCC(=O)N[C@@H](CCCCN=C(N)N)C(=O)NCC(=O)N[C@@H](CC(=O)O)C(=O)N[C@@H](Cc2c[nH]c3ccccc23)C(=O)N2CCC[C@H]2C(=O)N1` ([Mpa][hArg]GDWPC-NH2; disulfide 1-7), which “activity change, negative = cytotoxicity” value is on record?
A: The value was -0.036% [at 42.5 µM] (inactive).

Q: With `CCO[Si](CC)(OCC)OCC` as the compound, how does the “activity change, negative = cytotoxicity” value read?
A: The value was -2.05% (inactive).

Q: With `N[C@@H](CSCCCO)C(=O)O` as the compound, how does the activity change, negative = cytotoxicity read?
A: Its activity change, negative = cytotoxicity is -0.57% [at 19 µM] (inactive).

Q: With `C[Si]1(C)O[Si](C)(C)O[Si](C)(C)O[Si](C)(C)O[Si](C)(C)O1` as the compound, how does the “activity change, negative = cytotoxicity” value read?
A: Its value is -1.67% (inactive).

Q: Which “activity change, negative = cytotoxicity” value does the source give for `c1ccc2c(CC3=NCCN3)cccc2c1` here?
A: The value was -1.59% [at 42.5 µM] (inactive).

Source: PubChem BioAssay (Tox21)
